Where “and” joins values, the source holds several entries; their conditions need not be identical. Equal entries are not always repeated. Records with an inconclusive call do not appear. Calls of active or inactive are those of the source. Unless noted, calls come from the whole dose curve; as a rule, active = well fitted curve in the direction sought with a large enough effect; inconclusive = small, poorly fitted or top-dose-only effect, or another doubt; inactive = no such curve, though single readings can be large; an effect the other way counts as inactive or inconclusive.
Columns and labels:
[1] = Cell Viability - Mesenchymal (AID 546); settings: mesenchymal cells viability, qHTS; series mostly up to 91.7 µM;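 note: cells exposed to compound for 40 hours before reading; 0% = DMSO only and -100% = 100 µM tamoxifen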
How it was run: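 Human kidney mesenchymal cells from normal renal glomeruli, 1000 cells/well, rested 5 hr at 37 °C, then treated 40 hr at 37 °C in complete medium. Cellular ATP read by CellTiter-Glo luminescence; AC50 from Hill-equation fits.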

[2] = Cell Viability - LYMP2-001 (AID 921); settings: LYMP2-001 lymphoblastoid cell viability; series mostly up to 92.2 µM;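 note: 0% = DMSO only and full inhibition = tetraoctylammonium bromide control wells; nearly all actives have a fitted effect of over 70% in size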
How it was run: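 Human lymphoblastoid cells (Coriell), 2500 per well, were preincubated 5 hr at 37 C, then exposed to compounds in complete medium for 24 hr at 37 C. Cellular ATP was read by CellTiter-Glo luminescence; AC50 from Hill fits of concentration-response data.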

[3] = Cell Viability - LYMP1-003 - Assay at 40 hr (AID 964); settings: LYMP1-003 lymphoblastoid viability; series mostly up to 92.2 µM; note: % is set by controls: 0 for no effect and ±100 for the full control effect; nearly all actives have a fitted effect of over 60% in size
How it was run: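 Human lymphoblastoid LYMP1-003 cells, 2500/well in complete medium, rested 5 hr at 37 C, then exposed to compounds for 40 hr at 37 C. Viability read as intracellular ATP by CellTiter-Glo luminescence; AC50 from Hill fits of concentration-response data.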

[4] = Cell Viability - LYMP2-005 (AID 967); settings: LYMP2-005 lymphoblastoid cell viability; series mostly up to 92.2 µM;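 note: plate controls were DMSO only for no effect and 92 µM tetraoctylammonium bromide control for full effect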
How it was run: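 CellTiter-Glo luminescence (cellular ATP) read-out; LYMP2-005 lymphoblastoid cells, 2500/well, 5 h pre-incubation, then 24 h compound exposure at 37 C in complete medium. Tetraoctylammonium bromide positive control; AC50 by standard Hill fit.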

[5] = Cell Viability - LYMP2-017 (AID 972); settings: LYMP2-017 lymphoblastoid cell viability; series mostly up to 92.2 µM; note: % is set by controls: 0 for no effect and ±100 for the full control effect; nearly all actives have a fitted effect of over 55% in size
How it was run: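 Human lymphoblastoid cells (2500/well) were seeded in complete medium, held 5 hr at 37 C, then exposed to compounds for 24 hr at 37 C. Intracellular ATP was read by CellTiter-Glo luminescence after 30 min at room temperature, with AC50 values from Hill-equation fits.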

[6] = Cell Viability - LYMP2-010 (AID 981); settings: LYMP2-010 lymphoblastoid cell viability, qHTS; series mostly up to 92.2 µM; note: % is set by controls: 0 for no effect and ±100 for the full control effect; nearly all actives have a fitted effect of over 55% in size
How it was run: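 Human lymphoblastoid LYMP2-010 cells (2500/well) were preincubated 5 hr at 37 C, then exposed to compounds for 24 hr at 37 C in complete medium. Intracellular ATP was measured by CellTiter-Glo luminescence after 30 min at room temperature; AC50 from Hill-fitted concentration-response.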

[7] = Cell Viability - LYMP2-022 (AID 987); settings: LYMP2-022 lymphoblastoid cell viability; series mostly up to 92.2 µM;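 note: 0% = DMSO alone and full effect = tetraoctylammonium bromide at 92 µM; nearly all actives have a fitted effect of over 55% in size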
How it was run: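 Human lymphoblastoid cells, 2500/well, preincubated 5 hr at 37 C, then exposed to compounds over a concentration range for 24 hr at 37 C in complete medium. Viability read as intracellular ATP by CellTiter-Glo luminescence after 30 min at room temperature; AC50 from Hill fits.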

[8] = Cell Viability - LYMP1-002 - Assay at 40 hr (AID 994); settings: LYMP1-002 lymphoblastoid cell viability; series mostly up to 92.2 µM;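 note: 0% = DMSO only and full inhibition = 92 µM tetraoctylammonium bromide; nearly all actives have a fitted effect of over 60% in size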
How it was run: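 Human lymphoblastoid cells, 2500/well in complete medium, were preincubated 5 hr at 37 C, then exposed to compounds for 40 hr at 37 C. Intracellular ATP was read by CellTiter-Glo luminescence after 30 min at room temperature; AC50 from Hill-equation fits.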

[9] = molecular target: Glucocorticoid receptor (Homo sapiens) (UniProt P04150); assay: qHTS assay for small molecule agonists of glucocorticoid receptor signaling (AID 588532; active = well fitted curve in the direction sought with a large enough effect in the signal ratio, with a control signal flat; the % refers to the signal ratio;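 note: 100% = dexamethasone at 0.1 µM and 0% = DMSO only wells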); settings: HeLa MMTV-bla, beta-lactamase ratio, agonist, 18 h; stronger effect = higher value; percent of dexamethasone control, DMSO zero
How it was run: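 Cells were plated and rested 3-5 h at 37 C, compounds were added in titration and incubated 18 h, then CCF4 substrate was loaded for 2 h at RT before reading blue/green fluorescence. EC50 came from Hill-equation fitting.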

[10] = qHTS assay for small molecule antagonists of peroxisome proliferator-activated receptor delta signaling (AID 588535; active = well fitted inhibition curve with a large enough effect in the signal ratio, with a control signal flat, not every such curve was filed as active; the % refers to the signal ratio;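 for max response: cells co-treated with a PPAR-delta agonist as stimulator during compound exposure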); settings: HEK293T PPARd-UAS-bla, beta-lactamase FRET ratio, 18 h; 460 nm channel
How it was run: (§1)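 Cells were seeded at 4000 per well in assay medium containing 2% charcoal/dextran FBS and held 5 hrs at 37 C. Compounds were then added for 18 hrs. CCF4 substrate was applied for 2 hrs at room temperature before fluorescence reading.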

[11] = molecular target: Peroxisome proliferator-activated receptor delta (Homo sapiens) (UniProt Q03181); assay: as above; settings: HEK293T PPARd-UAS-bla, beta-lactamase FRET ratio, 18 h; series mostly up to 76.7 µM
How it was run: as §1

[12] = molecular target: Thyroid hormone receptor beta (Homo sapiens) (UniProt P10828); assay: qHTS assay for small molecule antagonists of thyroid hormone receptor beta signaling (AID 588547; active = well fitted inhibition curve with a large enough effect in the signal ratio, with a control signal flat, not every such curve was filed as active; the % refers to the signal ratio;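 note: cells stimulated with 0.4 nM T3 agonist during compound exposure; % is set by controls: 0 for no effect and ±100 for the full control effect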); settings: TR-UAS-bla HEK293, beta-lactamase ratio, antagonist mode, 18 h
How it was run: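 TR-UAS-bla GripTite HEK293 cells in 2% charcoal/dextran FBS medium; compounds 0.59 nM to 92 uM with T3 at 0.4nM final, 18 h at 37 C. Beta-lactamase read by CCF4 fluorescence (460/530 nm); Hill fits gave IC50 and efficacy.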

[13] = qHTS assay for small molecule antagonists of the retinoid-related orphan receptor gamma (ROR-gamma) signaling pathway - cell viability counter screen (AID 720652; active = well fitted curve in the direction sought with a large enough effect in the repeat runs; an effect the other way counts as inactive or inconclusive;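 note: CHO reporter cells with doxycycline-induced ROR-gamma expression; compound exposure lasted 16 hr before ATP read; % is set by controls: 0 for no effect and ±100 for the full control effect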); settings: RORgamma reporter cell line viability counter screen; series mostly up to 92.2 µM
How it was run: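 Counter screen in CHO cells carrying TET-inducible ROR-gamma and an ROR response element-luciferase reporter; cells plated 5 hr, compound pinned, doxycycline added, then 16 hr at 37 C. Viability read as intracellular ATP by CellTiter-Glo luminescence.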

[14] = Cell Viability - LYMP2-002 (AID 977); settings: LYMP2-002 lymphoblastoid cell viability, qHTS; series mostly up to 92.2 µM;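 note: plate controls were DMSO only for no effect and 92 µM tetraoctylammonium bromide for full effect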
How it was run: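 Human lymphoblastoid LYMP2-002 cells, 2500 per well, exposed to compounds for 24 h at 37 C in complete medium; viability read as intracellular ATP by CellTiter-Glo luminescence, AC50 from Hill fits.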

[15] = molecular target: Peroxisome proliferator-activated receptor alpha (Homo sapiens) (UniProt Q07869); assay: qHTS assay for small molecule agonists of the peroxisome proliferator-activated receptor alpha (PPARalpha) signaling pathway (AID 651778); settings: PathHunter PPARalpha complementation, chemiluminescence, 6 h; stronger effect = higher value; note: % of control where 0% means no effect
How it was run: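 Enzyme-fragment complementation assay in which ligand-bound PPARalpha translocates and forms an active enzyme that generates chemiluminescence. Cells were plated overnight, exposed to compound for 6 hr at 37 C, and then given detection reagent for 60 min at room temperature.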

Chain of Glucocorticoid receptor (Homo sapiens) (P04150 whole entry, looked up): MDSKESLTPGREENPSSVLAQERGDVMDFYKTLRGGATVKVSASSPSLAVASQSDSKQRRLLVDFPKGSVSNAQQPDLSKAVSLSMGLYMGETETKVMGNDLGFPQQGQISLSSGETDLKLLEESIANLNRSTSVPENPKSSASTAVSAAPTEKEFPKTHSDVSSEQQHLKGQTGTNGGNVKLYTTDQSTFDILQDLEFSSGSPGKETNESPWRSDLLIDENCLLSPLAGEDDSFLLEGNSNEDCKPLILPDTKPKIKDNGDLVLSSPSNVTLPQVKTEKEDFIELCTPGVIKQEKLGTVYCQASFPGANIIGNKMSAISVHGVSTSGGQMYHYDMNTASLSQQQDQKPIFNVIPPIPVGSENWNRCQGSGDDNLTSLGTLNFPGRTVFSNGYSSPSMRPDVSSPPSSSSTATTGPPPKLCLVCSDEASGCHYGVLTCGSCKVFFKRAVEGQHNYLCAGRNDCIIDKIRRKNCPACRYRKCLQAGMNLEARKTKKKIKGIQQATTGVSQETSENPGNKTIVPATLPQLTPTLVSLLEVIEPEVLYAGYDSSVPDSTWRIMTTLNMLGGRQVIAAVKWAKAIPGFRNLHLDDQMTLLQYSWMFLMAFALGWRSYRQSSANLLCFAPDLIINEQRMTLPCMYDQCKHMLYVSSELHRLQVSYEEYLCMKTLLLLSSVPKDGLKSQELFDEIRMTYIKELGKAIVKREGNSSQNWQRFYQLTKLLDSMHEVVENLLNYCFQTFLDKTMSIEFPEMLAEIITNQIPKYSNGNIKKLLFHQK
Chain of Thyroid hormone receptor beta (Homo sapiens) (P10828 whole entry, looked up): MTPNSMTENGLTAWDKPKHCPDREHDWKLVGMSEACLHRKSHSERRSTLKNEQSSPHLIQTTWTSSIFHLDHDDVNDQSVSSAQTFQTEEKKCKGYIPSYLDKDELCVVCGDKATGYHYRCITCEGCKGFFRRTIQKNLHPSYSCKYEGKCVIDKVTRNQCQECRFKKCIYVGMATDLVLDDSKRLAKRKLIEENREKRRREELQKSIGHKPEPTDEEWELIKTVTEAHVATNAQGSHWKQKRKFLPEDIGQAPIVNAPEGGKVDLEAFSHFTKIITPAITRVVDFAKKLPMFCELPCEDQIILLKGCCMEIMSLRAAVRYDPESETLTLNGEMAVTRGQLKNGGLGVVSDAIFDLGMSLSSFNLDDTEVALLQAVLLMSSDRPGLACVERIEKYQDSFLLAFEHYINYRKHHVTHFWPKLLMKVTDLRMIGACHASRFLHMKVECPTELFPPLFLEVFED
Chain of Peroxisome proliferator-activated receptor delta (Homo sapiens) (Q03181 whole entry, looked up): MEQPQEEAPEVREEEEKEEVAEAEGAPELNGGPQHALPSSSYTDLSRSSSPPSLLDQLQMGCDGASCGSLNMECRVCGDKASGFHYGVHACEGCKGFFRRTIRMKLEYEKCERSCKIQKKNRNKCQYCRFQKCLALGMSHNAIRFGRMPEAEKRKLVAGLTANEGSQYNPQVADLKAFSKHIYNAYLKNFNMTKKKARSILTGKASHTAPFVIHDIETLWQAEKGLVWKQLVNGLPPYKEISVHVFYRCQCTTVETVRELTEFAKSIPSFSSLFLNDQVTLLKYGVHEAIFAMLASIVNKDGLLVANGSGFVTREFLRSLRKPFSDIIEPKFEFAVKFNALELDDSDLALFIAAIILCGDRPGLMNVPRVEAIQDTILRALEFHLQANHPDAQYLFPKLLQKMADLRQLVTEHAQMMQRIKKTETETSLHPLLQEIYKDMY
Chain of Peroxisome proliferator-activated receptor alpha (Homo sapiens) (Q07869 whole entry, looked up, the tested form may be a part): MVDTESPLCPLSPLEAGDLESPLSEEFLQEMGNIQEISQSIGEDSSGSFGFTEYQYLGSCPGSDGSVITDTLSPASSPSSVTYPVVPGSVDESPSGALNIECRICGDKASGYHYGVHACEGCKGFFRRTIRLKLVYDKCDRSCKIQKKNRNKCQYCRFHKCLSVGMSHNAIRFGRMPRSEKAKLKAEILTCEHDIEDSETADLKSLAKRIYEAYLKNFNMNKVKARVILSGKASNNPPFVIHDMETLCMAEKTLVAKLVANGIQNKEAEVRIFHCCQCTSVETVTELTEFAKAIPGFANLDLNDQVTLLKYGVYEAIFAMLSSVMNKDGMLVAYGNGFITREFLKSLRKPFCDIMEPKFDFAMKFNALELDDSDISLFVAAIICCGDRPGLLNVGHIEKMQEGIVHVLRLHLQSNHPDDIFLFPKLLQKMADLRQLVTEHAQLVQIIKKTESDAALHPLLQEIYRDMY

OCC(Br)CBr (stereo unspecified)
inactive: outcome [1] | Potency [2] | Potency [3] | Potency [4] | Potency [5] | Potency [6] | Potency [7] | Potency [8] | activation [9] 4.78% | Potency [11] | activity change % (negative = inhibition) [12] 1.09% | Potency [13]
7.4%: max response [10]

O=NN(c1ccccc1)c1ccccc1
inactive: outcome [1] | Potency [2] | Potency [3] | Potency [4] | Potency [5] | Potency [14] | Potency [6] | Potency [7] | Potency [8] | activation [9] -1.26% and -2.24% | Potency [11] | activity change % (negative = inhibition) [12] -20.2% and 4.93% | max response [15] 3.69% and -0.619% | Potency [13]
35.3%: max response [10]

Cc1ccccc1N
inactive: outcome [1] | Potency [2] | Potency [3] | Potency [4] | Potency [5] | Potency [14] | Potency [6] | Potency [7] | Potency [8] | Potency [11] | activity change % (negative = inhibition) [12] 0.476% and 3.77% | max response [15] -4.65% and -3.69% | Potency [13]
7.62%: max response [10]

Cc1cccc([N+](=O)[O-])c1
12.7% and -9.62%: max response [10]
inactive: outcome [1] | Potency [2] | Potency [3] | Potency [4] | Potency [5] | Potency [14] | Potency [6] | Potency [7] | Potency [8] | activation [9] 4.17% and -5.85% | Potency [11] | max response [15] -3.99% and -0.65% | Potency [13]

Reference: PubChem BioAssay (NCATS)
